Source: PubChem
HPGD inh – inhibitors of human 15-hydroxyprostaglandin dehydrogenase (HPGD); purified HPGD, NADH fluorescence kinetic, PGE2 substrate; Potency, µM, without a hit: top-dose activity change, negative = inhibition, actives largely listed as inhibitors; hit rate 4.3% among 150,000; P15428; note: potency is the fitted concentration of half-maximal effect
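20 nM HPGD preincubated 15 min at room temperature with compound in 50 mM Tris-HCl pH 8, 0.01% Tween 20. Started with 1 mM NAD+ and 30 uM prostaglandin E2; NADH fluorescence (360/450 nm) read 5 times over 30-s intervals, last minus first.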
ALOX12 inhib – blocks human 12-lipoxygenase activity. P18054. purified 12-hLO, xylenol orange hydroperoxide absorbance. Potency, µM (highest dose often 57.1 µM), without a hit: at the highest dose activity change, negative = inhibition, usual class: inhibitors. hit rate 0.12% among 150,000; active = well fitted inhibition curve with a large enough effect; inconclusive = small, poorly fitted or top-dose-only effect; note: potency is the fitted concentration of half-maximal effect; nearly all actives have a fitted effect of over 55% in size
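150 nM 12hLO, 25 mM Hepes pH 7.0 + 0.01% Triton X-100; cpd preinc 15 min RT; 40 uM arachidonic acid, 30 min RT; Fe-XO 30 min; A573/A405 ratio as read-out.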
LMNA splice mod – modulators of lamin A splicing; HeLa LMNA splicing GFP/RFP minigene ratio, 48 h; Potency, µM (series often up to 46.1 µM), without a hit: at the highest dose ratio change, negative = inhibition, usual class: inhibitors; hit rate 0.01% among 200,000; active = well fitted inhibition curve with a large enough effect in the signal ratio, with a control signal flat, not every such curve was filed as active; inconclusive = small, poorly fitted or top-dose-only effect, or effect the other way, or a change in a side signal; the % refers to the signal ratio; note: potency is the fitted concentration of half-maximal effect
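S3 HeLa cells stably expressing lamin A-EGFP splicing minigene plus DsRed2, 600 cells/well, 48 h compound exposure at 37C. Laser-scanning cytometry; analysed as GFP (500-530 nm)/RFP (575-640 nm) total intensity ratio; 0.5% DMSO vehicle.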
PNC assembly inh – blocks assembly of the perinucleolar compartment | hit rate 3.1% among 140,000 | activity change (PNC), negative = inhibition, % at 10 µM | PC3M PTB-GFP, PNC prevalence imaging, 16 h; active compounds read low;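 active = readout at or below -70, meaning at least 70% loss of cells showing the perinucleolar compartment, a nuclear body marking cancer cells; inconclusive = readout between -30 and a set limit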;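 note: plate controls were DMSO wells for no effect and camptothecin positive control wells for full effect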
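Compounds are pinned in duplicate onto adhered PC3M cells stably expressing GFP-tagged PTB and incubated 16 h at 37 C. Cells are then fixed, nuclei stained with Hoechst, and PNC-positive cells counted.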
ALDH1A1 block – ALDH1A1 (human) enzyme inhibition; Purified ALDH1A1, NADH fluorescence, propionaldehyde substrate; Potency, µM (top dose mostly 75.3 µM), for the others: at the top dose activity, negative = inhibition, actives largely listed as inhibitors; hit rate 7.3% among 220,000;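 note: potency is the fitted concentration of half-maximal effect; plate controls were no enzyme wells and a reference inhibitor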
Target sequence (P00352 whole entry, looked up): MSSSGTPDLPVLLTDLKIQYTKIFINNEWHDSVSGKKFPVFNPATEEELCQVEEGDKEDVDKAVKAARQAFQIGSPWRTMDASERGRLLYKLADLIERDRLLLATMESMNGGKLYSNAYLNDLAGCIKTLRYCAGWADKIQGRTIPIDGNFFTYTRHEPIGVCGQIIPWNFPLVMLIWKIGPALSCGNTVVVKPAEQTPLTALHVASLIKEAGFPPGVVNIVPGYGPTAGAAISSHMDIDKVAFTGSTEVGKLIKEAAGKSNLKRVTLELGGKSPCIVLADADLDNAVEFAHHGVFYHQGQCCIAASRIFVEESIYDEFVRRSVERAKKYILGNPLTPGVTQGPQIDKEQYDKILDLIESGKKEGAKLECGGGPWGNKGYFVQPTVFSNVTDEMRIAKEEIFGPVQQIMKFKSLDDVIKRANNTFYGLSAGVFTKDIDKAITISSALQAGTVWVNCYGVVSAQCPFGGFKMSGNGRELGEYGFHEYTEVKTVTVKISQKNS
The depositor's hits bear a star; ? = inconclusive; / = not tested or not shown; ! = a repeat was not active; [ ] = another dose, or the depositor's remark. An excerpt weighted towards active compounds, which were near 10% of everything screened. Unless noted, calls come from the whole dose curve; as a rule, active = well fitted inhibition curve with a large enough effect (not every such curve was filed as active); inconclusive = small, poorly fitted or top-dose-only effect, or another doubt; inactive = no such curve, though single readings can be large or run the other way. Unless noted, % is set by controls: 0 for no effect and ±100 for the full control effect.

SMILES	HPGD inh	ALOX12 inhib	LMNA splice mod	PNC assembly inh	ALDH1A1 block
Cc1cc(/C=C2\C(=O)NC(=O)N(Cc3ccccc3)C2=O)c(C)n1-c1ccc(Cl)c(C(=O)O)c1	18µM*	-19%	5%	-2	?
O=c1[nH]c(=S)n(-c2ccccc2)c(O)c1/C=N/N1CCOCC1	-19%	1%	-3%	?	-10%
CCCCCCCCCCCCCC(=O)O[C@@H]1[C@@H](C)[C@@]2(O)[C@H](C=C(CO)C[C@]3(O)C(=O)C(C)=C[C@@H]23)[C@@H]2C(C)(C)C12OC(C)=O (stereo partly specified)	/	/	/	/	-2%
CC(=O)N1CCN(c2ccc(OC[C@@H]3CO[C@@](Cn4ccnc4)(c4ccc(Cl)cc4Cl)O3)cc2)CC1	1%	2%[25.6 µM]	?	/	-8%[20.9 µM]
c1cc2n(c1)-c1c(ccc3c1OCO3)CNC2c1ccc2c(c1)OCO2 (stereo unspecified)	-9%	0%	?	-7	-5%
Cc1ccc2c(c1)N(CCC(=O)N1CCC3(CC1)OCCO3)C(=O)CO2	-13%	-4%	-3%	4	10µM*
O=C1C(=O)c2ccccc2-c2ccccc21	-11%	-9%	?	?	2%
O=C(O)C(C(=O)O)P(=S)(S)c1ccccc1 (stereo unspecified)	-1%	-2%[11.4 µM]	/	/	8%[13.5 µM]
O=Nc1ccc(Nc2ccccc2)cc1	-14%	-15%	/	/	0.063µM*
COc1cc(CNC(=O)CCCC/C=C\C(C)C)ccc1O	-8%	3%	0%[46 µM]	/	3.5µM*
Cc1cc(/C=C2\C(=O)NC(=O)N(c3ccc(F)cc3)C2=O)c(C)n1-c1ccc(C(=O)O)cc1	/	/	/	/	7.9µM*
c1ccc2c(CCNC3=NCCC3)c[nH]c2c1	-10%	1%	13%	-83*	3%
COc1cc2c(cc1OC)[C@]13CC[N@+]4(C)CC5=CCO[C@H]6CC(=O)N2[C@@H]1[C@@H]6[C@@H]5C[C@]34O	/	1%[11.4 µM]	/	/	/
CC(=O)O[C@H]1CC[C@H]2[C@@H]3CCC4=C[C@@H](C5SCCS5)[C@H](OC(C)=O)C[C@]4(C)[C@H]3CC[C@@]12C	-17%	-2%[11.4 µM]	/	/	-15%[13.5 µM]
CCN(CC)CCN=Cc1c(O)n(Cc2ccccc2)c(=O)[nH]c1=O	35µM*	17%	11%	41	8%
NC(=O)CNC(=O)[C@H](Cc1ccccc1)NC(=O)[C@H](CCCN=C(N)N)NC(=O)[C@@H](N)Cc1ccc(O)cc1	/	/	/	/	5%
Cc1cccc(-n2c(O)c(/C=N/Nc3nc4c(c(=O)n(C)c(=O)n4C)n3C)c(=O)[nH]c2=S)c1	-28%	-10%	-8%	-28	10µM*
O=C1NC(=O)N(Cc2ccccc2)C(=O)/C1=C/N1CCCc2ccccc21	-24%	-6%	-12%	48	8.9µM*
O=C(O)[C@H]1[O][Sb][O][C@@H](C(=O)O)C1O (stereo partly specified)	-3%	2%[11.4 µM]	/	/	9%[13.5 µM]
C=CC1CC=CCC1 (stereo unspecified)	-10%	0%	/	/	22µM*
O=c1[nH]c(=O)n(Cc2ccccc2)c(O)c1C=NCCN1CCOCC1	32µM*	6%	-3%	?	?
CC(=O)O/C(=C1/C[C@H]2[C@@H]3CC=C4C[C@@H](OC(C)=O)CC[C@]4(C)[C@@H]3CC[C@]2(C)C1=O)C(F)(F)F	-7%	-10%[11.4 µM]	/	/	?
C=CCN1C(=O)NC(=O)/C(=C/C=C/c2ccccc2)C1=O	/	/	?	/	14µM*
C[C@H]1COC2=C1C(=O)C(=O)c1c2ccc2c1CCCC2(C)C	/	/	/	/	13µM*
CCCCN1CCC(O)(c2ccccc2)C(C(=O)c2ccccc2)C1 (stereo unspecified)	-22%	5%	?	34	0.11µM*
SMILES	HPGD inh	ALOX12 inhib	LMNA splice mod	PNC assembly inh	ALDH1A1 block
COc1cc(/C=C2\C(=O)NC(=O)N(c3ccccc3)C2=O)cc(OC)c1O	32µM*	-5%	9%	18	?
O=C(CCl)c1ccccc1	-7%	-3%	/	/	0.079µM*
COc1ccc(-n2c(=S)[nH]c3c(sc(=S)n3-c3ccccc3)c2=O)c(OC)c1	/	/	/	/	3.2µM*
c1ccc(N2CC[C@@]3(CCCNC3)C2)cc1	-6%	-9%	/	/	?
O=C(N/N=C\C1C(=O)NC(=S)N(c2ccccc2)C1=O)c1ccc(O)cc1 (stereo unspecified)	/	/	/	/	10µM*
NC(N)=NCCN=C(N)N	-4%	1%[11.4 µM]	/	/	-8%[13.5 µM]
CCCCCCCC(=O)NC(Oc1ccccc1[N+](=O)[O-])C(Cl)(Cl)Cl (stereo unspecified)	10µM*	5%	1%	18	-6%
CC[C@@H]1CN2CCc3cc(OC)c(OC)cc3[C@@H]2C[C@@H]1C[C@H]1NCCc2cc(OC)c(OC)cc21	0%	-6%	/	/	-6%
CC1OC(=O)C(C(C)C)NC(=O)C(C(C)C)OC(=O)C(C(C)C)NC(=O)C(C)OC(=O)C(C(C)C)NC(=O)C(C(C)C)OC(=O)C(C(C)C)NC(=O)C(C)OC(=O)C(C(C)C)NC(=O)C(C(C)C)OC(=O)C(C(C)C)NC1=O (stereo unspecified)	-12%	?	/	/	-3%
C[C@]12[C@H](O)CC3C(CC[C@@H]4C[C@@H](O)CC[C@]34C)[C@@]1(O)CC[C@@H]2C1=CC(=O)OC1 (stereo partly specified)	0%	-2%	/	/	4%
C=CC=O	-7%	1%	/	/	0.022µM*
COc1ccc2c3c1O[C@@H]1C(=O)CC[C@@]4(O)[C@@H](C2)N(CC2CC2)CC[C@]314	/	-3%	/	/	/
CN1C(=O)C(=Cc2ccc(OCCN(C)c3ccccn3)cc2)C(=O)N(C)C1=O	/	/	9%[46 µM]	/	7.9µM*
CCSCC[C@H](N)C(=O)O	-14%	-6%[11.4 µM]	/	/	2%[13.5 µM]
Cc1ccc2c(c1)=C/C(=C\c1c(O)[nH]c(=S)[nH]c1=O)C(=O)N=2	-15%	-6%	-23%	?	3.5µM*
COc1cc(CCN)ccc1O	-16%	-4%	?	/	-7%
CCC1CN(C)CCC1(OC(C)=O)c1ccccc1 (stereo unspecified)	2%	8%	-1%	-1	-14%
CCC(C)N1C(=O)/C(=C\c2cc3c4c(c2)CCCN4CCC3)C(=O)NC1=S (stereo unspecified)	22µM*	-14%	?	11	0.32µM*
CCCn1c(=O)c2[nH]c(C3CCCC3)nc2n(CCCOC(=O)c2ccc(S(=O)(=O)F)cc2)c1=O	-10%	-3%	?	/	11µM*
Cc1c(C(=O)c2cccc3ccccc23)c2cccc3c2n1[C@@H](CN1CCOCC1)CO3	-1%	0%[0.00818 µM]	/	/	?
Nc1nc(/C(=C/CC(=O)O)C(=O)NC2C(=O)N3C(C(=O)O)=CCSC23)cs1 (stereo unspecified)	-21%	-5%	?	/	?
Cc1ccc(Cn2cccc(C(=O)Nc3cc(C)on3)c2=O)cc1	/	/	3%[46 µM]	/	/
C=CCc1ccc(O)c(OC)c1	2%	-2%	-9%	/	14µM*!
ClC(Cl)Br	-6%	-1%	/	/	3%
COP(=S)(OC)Oc1ccc(SC)c(C)c1	-11%	-5%	?	/	-3%
CCC(C)N1C(=O)/C(=C\c2cnc(N(C)C)nc2)C(=O)NC1=S (stereo unspecified)	/	/	0%[46 µM]	/	-9%
CC(Cc1ccccc1Sc1ccccc1)N(C)C (stereo unspecified)	0%	1%	12%	?	-2%
O=C1C(Cl)=C(N2CCCCCC2)C(=O)N1c1ccccc1	16µM*	-23%	7%	?	?
CCOC(=O)C1CCN(/C=C2/C(=O)NC(=O)N(Cc3ccco3)C2=O)CC1	-14%	3%	-10%	?	3.5µM*
c1ccc(Nc2ccc(Nc3ccccc3)cc2)cc1	-22%	13µM*	/	/	?
